The full ranking holds about 33,000 sequences; the median of “E-score (dimensionless, -0.5 to 0.5)” is about -0.058, and the highest 2% start at about 0.35. The entries come from a sample that favours the highest values as a whole.
These sequences were tested on MvaT (assay: PBM 8-mer E-score (mean of HK and ME arrays) (E-score (dimensionless, -0.5 to 0.5)); higher = stronger relative binding preference).
Experimental: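 Protein binding microarray: GST-tagged full-length MvaT (P. aeruginosa PAO1) bound to two universal double-stranded 60-mer arrays (ME and HK), each with a constant 25-mer primer and a variable 35-mer region covering all 8-mers. The 8-mer E-score (rank-based, range -0.5 to 0.5, >0.45 = specific binding) is the mean of the two arrays.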

In order of rising “PBM 8-mer E-score” value:
1. AGCAGGCC  -0.328
2. GGAGCCAC  -0.325
3. CCCCGTGA  -0.306
4. AGCTCCCG  -0.29
5. GCAGGCGC  -0.28
6. CAGGTGTC  -0.277
7. GAGCACGA  -0.273
8. ACGCTCTC  -0.273
9. GCCTCCCC  -0.263
10. GCCCCCGC  -0.248
11. AGGGGGAG  -0.246
12. CCGTAGGA  -0.216
13. CAGCGAGC  -0.199
14. CAGGAGAG  -0.196
15. ACACGACG  -0.192
16. AGACTTGG  -0.179
17. CGGGAAAG  -0.177
18. CTGCCACC  -0.166
19. CCTTTGAG  -0.158
20. CACCTAAG  -0.143
21. AGAAAGGC  -0.118
22. GTAGTGCA  -0.115
23. GACCGCTA  -0.115
24. CGCCTAAG  -0.113
25. GGACGTTA  -0.103
26. ATGATCAC  -0.0926
27. CGGTACCG  -0.0831
28. TGCTCACA  -0.0823
29. TACGAGCA  -0.0785
30. CCTTTTGA  -0.074
31. GCTATGGA  -0.0686
32. ATCAGGCA  -0.0666
33. CAAGCAGG  -0.0598
34. AGTCACAT  -0.0559
35. GTTTCGCA  -0.0431
36. CATGTCAG  -0.042
37. TCGAATCA  -0.0287
38. AGGCATAA  -0.0265
39. AACCACTG  -0.0219
40. CTGTGCTA  -0.0139
41. CATGATGC  -0.011
42. ACATCCCA  -0.00783
43. ACACTTGC  -0.00708
44. AGTGTCTC  -0.00692
45. CAACCCGC  -0.00327
46. ATACCGAG  -1.06e-05
47. AGAGTTCG  0.00443
48. GACTTATC  0.0104
49. CAGTGGAC  0.0119
50. GATTTAGA  0.0137
51. ATACTCGG  0.0138
52. AAAAATCA  0.0153
53. TCCCACAA  0.0216
54. TACGATCA  0.0229
55. CTTTTACA  0.0261
56. GACGTACA  0.034
57. AAGACATG  0.0346
58. CAATTCAC  0.0398
59. AGTACAGG  0.0418
60. CTTAAATC  0.0452
61. AACTGACG  0.0522
62. TCCTAACA  0.0526
63. GCAATACA  0.0621
64. AACAATCT  0.0729
65. CAAATGTA  0.0762
66. TCTCATAA  0.0817
67. GAATTCAA  0.0832
68. GAAATACA  0.0961
69. ATGTAGTC  0.1
70. ACTTTATC  0.105
71. GTTAAAGA  0.11
72. GATTGAAA  0.12
73. CACTTATG  0.12
74. ACTTTTTG  0.122
75. AAGAGAAT  0.126
76. GAATCAAA  0.13
77. GATTTTTA  0.133
78. ACGTATAC  0.136
79. CACTTATC  0.14
80. AGTTTATC  0.144
81. ATTAAAGG  0.156
82. CTTAAACA  0.156
83. CACATTAG  0.162
84. ATTACTCG  0.169
85. AACTACCA  0.17
86. GAAATGAA  0.17
87. AGTGCTAT  0.172
88. AAAATAGA  0.173
89. ATACTCAT  0.175
90. AGTAAATG  0.175
91. CACAATAG  0.176
92. AACTTAGG  0.182
93. AAATTTGA  0.189
94. CCTTTATA  0.193
95. CAATTTAG  0.2
96. TAATTTGA  0.201
97. AACAATTG  0.217
98. AATAGTCG  0.218
99. AAAATTTG  0.221
100. ACAATACT  0.223
101. AAATTCAA  0.226
102. AAAAAAAT  0.227
103. ATTTTATG  0.234
104. CGATTTAA  0.238
105. AAATTTCA  0.241
106. CATTTATC  0.241
107. GGTTTATA  0.242
108. CATTTTTA  0.242
109. GTTTTATA  0.243
110. AAATACTG  0.244
111. ATTAAACC  0.249
112. AAAATACA  0.25
113. GAATTTTA  0.254
114. AACAATAC  0.254
115. GAAATGTA  0.259
116. GAATTTAA  0.264
117. ATTAAAGA  0.264
118. AAAATACC  0.265
119. AATTTACA  0.269
120. AACAATTC  0.27
121. AGATTTAA  0.273
122. AATTTATG  0.273
123. AATTTATC  0.276
124. ACAATAAG  0.276
125. ACCAATAT  0.282
126. ATTAAACG  0.284
127. GGAATAAA  0.289
128. AACTTAGT  0.289
129. TAAATAGA  0.291
130. CAATTTTA  0.293
131. AACAATAG  0.294
132. GAAATAAC  0.3
133. CAAATAAA  0.301
134. CCAATAAA  0.302
135. ACTAAATA  0.31
136. ACAATAAC  0.324
137. TACAATAA  0.328
138. AAAATAAG  0.331
139. AACTTACT  0.335
140. CTTAAATA  0.337
141. CAAATAAC  0.341
142. TAATTCAA  0.346
143. TGATTTAA  0.347
144. CATTTATA  0.347
145. TAAATACA  0.35
146. CACAATAA  0.351
147. AACTTATC  0.351
148. ACAATAAA  0.356
149. TAAATGTA  0.359
150. AACAATAT  0.362
151. CAATTTAA  0.366
152. ATTTTATA  0.366
153. ATTTTACA  0.371
154. AACTTATG  0.372
155. ATTAAATG  0.373
156. AAAATAAC  0.378
157. ATTAAATC  0.382
158. ACTTTATA  0.39
159. ATTAAACA  0.391
160. AACAATTA  0.391
161. GTTAAATA  0.396
162. GATTTATA  0.398
163. AACTTATT  0.398
164. ACAATAAT  0.401
165. GAAATAAA  0.405
166. AAATTTAA  0.408
167. AAAATAAA  0.409
168. ATTAAATA  0.421
169. TAAATAAA  0.421
170. AAAATAAT  0.422
171. AACAATAA  0.422
172. AGTTTATA  0.424
173. TAATTTAA  0.457
174. AATTTATA  0.46

Source: the supplement of paper PMC4466236
